Out of some 52,000 compounds screened, about 4,300 (8.3%) were called active. What follows is part of a selection rich in actives, with near analogues and random picks from the rest. A number with no mark means an inactive call. Rule as the data show it: active = survival mostly below about 52% (no sharp cut-off); inactive = mostly above about 56%.
Tested on: DeltatarO mutant
Test: S. aureus survival, RN4220 and DeltatarO strains – OD600, teichoic acid synthesis inhibitors, primary screen (AID 463173)
Conditions: S. aureus RN4220 wild type/DeltatarO growth, OD600, 18 h, stronger effect = lower value, screened at 18.75 µg/mL (by protocol)

| Compound | survival |
| --- | --- |
| COc1cccc(OC)c1C(=O)Nc1cccc(-c2nc3cc(C)cc(C)c3o2)c1 | 68% |
| CC(=O)c1cccc(Nc2c3c(nc4nc(-c5cccs5)nn24)CCCC3)c1 | 95% |
| Cc1ccc(N2CCN(S(=O)(=O)c3nnc(NC(=O)c4cccc(F)c4)s3)CC2)cc1 | 57% |
| COc1ccccc1-c1cc(C(=O)N2CCCCC2C)no1 (centres undefined) | 11% (active) |
| CCC(C)NC(=O)c1cc(-c2cccc(OC)c2)on1 (centres undefined) | 32% (active) |
| Cc1cc(C)c(NC(=O)CSc2nccn2-c2cccc(Cl)c2)c(C)c1 | 73% |
| O=C(CNS(=O)(=O)c1cccs1)N1CCN(c2cccc(C(F)(F)F)c2)CC1 | 83% |
| Nc1c(C(=O)Nc2ccc(C(F)(F)F)cc2)sc2nc(-c3cccs3)ccc12 | 70% |
| O=C(CSc1nnc(-c2cccc(F)c2)c(-c2cccc(F)c2)n1)NC1CCCCC1 | 73% |
| CCOC(=O)C1CCN(C(=O)c2ccc(-n3ccc4ccccc43)s2)CC1 | 72% |
| Cc1cc(C)n(-c2nc3ccccc3nc2Nc2cccc(C)c2C)n1 | 21% (active) |
| O=C(CCCSc1nc(-c2ccco2)cc(C(F)(F)F)n1)Nn1cnnc1 | 72% |
| O=C(NCCc1ccc(Cl)cc1)C(=O)NCC(c1ccco1)S(=O)(=O)c1ccc(Cl)cc1 (centres undefined) | 94% |
| Cc1ccc(-c2nnc(SCc3cccc(C#N)c3)o2)cc1 | 62% |
| Cc1ccc(C(=O)c2oc3ccccc3c2NC(=O)COc2ccccc2C)cc1 | 95% |
| CCCc1cc(=O)oc2cc(C)c3c(-c4ccccc4)coc3c12 | 65% |
| O=C(NC1CCCC1)c1ccc(CSc2nc3cccnc3n2Cc2ccccc2F)cc1 | 37% (active) |
| Cc1ccc(CNC(=O)c2nc(S(=O)(=O)Cc3ccc(C)cc3)ncc2Cl)cc1 | 41% (active) |
| CCc1ccccc1NC(=O)C1CCN(S(=O)(=O)c2cn(C)cn2)CC1 | 93% |
| COc1ccc(-c2nn3c(-c4ccccc4C)nnc3c3ccccc23)cc1 | 2% (active) |
| CC(C)Oc1ccc(NC(=O)c2cc3ccccc3o2)cc1 | 40% (active) |
| O=C1CCCc2cc(S(=O)(=O)NCC3CCC(C(=O)Nc4ccccc4F)CC3)ccc2N1 (centres undefined) | 93% |
| O=c1n(Cc2cccc(F)c2)c2ccccc2c2nc(-c3ccccc3)nn12 | 33% (active) |

| Compound | survival |
| --- | --- |
| COCCCNC(=O)CSc1nc2ccccc2c(=O)n1Cc1ccco1 | 83% |
| CCOC(=O)C(CC)Sc1ncnc2sc3c(c12)CCCC3 (centres undefined) | -7% (active) |
| CCN(CC)C(=O)Cn1c(=O)n(-c2ccc(OC)cc2OC)c(=O)c2c(C)c(C(=O)N(CC)CC)sc21 | 89% |
| CN1CCc2nc3sc(C(=O)Nc4ccccc4C(F)(F)F)c(N)c3cc2C1 | 150% |
| O=C(O)CCc1ccc(-c2ccc(F)cc2)n1CCC(=O)O | 103% |
| CC(C)(CO)C(O)C(=O)NN (centres undefined) | 84% |
| COc1ccc(N2CCN(C(=O)CN3C(=O)CSc4c3c(C)nn4-c3ccccc3)CC2)cc1 | 79% |
| COc1ccc(-c2noc(CCC(=O)N(C)c3ccccc3C)n2)cc1 | 80% |
| CCC(c1nnnn1Cc1ccccc1)N(Cc1cccs1)Cc1cc2ccc(C)cc2[nH]c1=O (centres undefined) | 103% |
| Cc1cccc(NS(=O)(=O)c2ccc3nc(-c4ccccc4)[nH]c3c2)c1C | 109% |
| CCOc1cc(C(=O)Nc2ccc(-c3nnc4n3CCCCC4)cc2)cc(OCC)c1OCC | 69% |
| CCOC(=O)N1CCc2c(sc3c2c(=O)n(Cc2ccccc2)c(=O)n3CC(=O)Nc2cccc(CC)c2)C1 | 71% |
| COc1ccc2oc(=O)c(C(=O)N3CCN(c4cc(Cl)ccc4Cl)CC3)cc2c1 | 48% (active) |
| O=C(COc1ccccc1)Nc1ccc(C(=O)OCc2cc(=O)n3nc(C4CC4)sc3n2)cc1 | 76% |
| Cc1ccc(NCc2cccn2-c2nnc(N3CCC(C(=O)NCc4ccc(OC(C)C)cc4)CC3)s2)cc1 | 69% |
| COc1cc(NC(=O)N2CCN(c3cc(-c4noc(C)n4)ccc3C)CC2)cc(OC)c1OC | 55% |
| CCOCCCNC(=O)c1ccc(-n2c(-c3ccccc3)cc3c2CCCC3)cc1 | 69% |
| CCc1ccc(-c2nc3cc(NC(=O)c4ccc(C)c(C)c4)ccc3o2)cc1 | 151% |
| CC(=O)c1ccc(NC(=O)Cn2cnc3nc4c(cc3c2=O)CC(C)CC4)cc1 (centres undefined) | 60% |
| COc1ccccc1OCCCn1c(C2CC(=O)N(c3ccccc3Cl)C2)nc2ccccc21 (centres undefined) | 75% |
| Cc1ccc(S(=O)(=O)c2cnc(SC(C)C(=O)Nc3ccccc3)[nH]c2=O)cc1 (centres undefined) | 71% |
| COc1ccccc1C(=O)Nc1cccc(OCc2cc(=O)n3c4c(sc3n2)CCCC4)c1 | 39% (active) |
| CCN(C(=O)c1cc2c(=O)oc3ccc(C)cc3c2s1)c1cc(OC)ccc1OC | 78% |

| Compound | survival |
| --- | --- |
| O=C(NCCC1=CCCCC1)c1ccc2c(c1)ncn2-c1cccc(Cl)c1 | 98% |
| CCS(=O)(=O)N1CCc2cc(C(=O)Nc3ccc(OC)cc3OC)ccc21 | 44% (active) |
| Cc1ccc(C)c(N2CCN(C(=O)C3CCN(S(=O)(=O)c4cn(C)cn4)CC3)CC2)c1 | 64% |
| COc1cc(Cl)c(S(=O)(=O)N2CCN(c3c(C)cccc3C)CC2)cc1Cl | 69% |
| Cc1cc(Nc2cccc(Cl)c2)nc2ccc(NC(=O)Cc3cccc(C(F)(F)F)c3)cc12 | 64% |
| O=C(NC1CCCC1)c1ccc2c(=O)n(Cc3ccccc3)c(SCc3cccc([N+](=O)[O-])c3)nc2c1 | 106% |
| COc1ccc(C(=O)N2CCC(C(=O)Nc3ccc(Cl)cc3)CC2)cc1 | 127% |
| Cc1nn(C(=O)COc2ccccc2Br)c(C)c1Sc1ccccc1 | 54% |
| Fc1ccc(Cc2cn3cc(-c4ccc(F)cc4)nc3s2)cc1 | 61% |
| CCN1CCN(c2ncnc3c2cnn3-c2ccc(C)cc2)CC1 | 101% |
| O=C(Nc1cc2c(s1)CCCC2)c1ccccc1 | 46% (active) |
| CCCOc1ccccc1C(=O)Nc1ccc(-c2nc3ccc(C)cc3s2)cc1 | 29% (active) |
| O=C(CCc1ccccc1)NCc1ccco1 | 88% |
| CCOc1ccc(Br)cc1CNCCSc1nnnn1-c1ccccc1 | 23% (active) |
| CC(C)N(C(=O)Cn1cc(S(=O)(=O)Cc2ccc(C(F)(F)F)cc2)c2ccccc21)C(C)C | 54% |
| Cc1ccccc1C(=O)Nc1ccc2nc(SCC(=O)N3CCc4ccccc43)sc2c1 | 106% |
| O=C(Cn1ccc2cc(S(=O)(=O)N3CCCCC3)ccc21)NCc1cccc(Cl)c1 | 117% |
| O=C(Cn1ccn(-c2ccc(F)c(F)c2)c(=O)c1=O)NCc1ccccc1 | 62% |
| Cc1ccc(CSc2ncccc2C(=O)O)cc1 | 87% |
| Cc1cc(C)c(NC(=O)CN2c3ccccc3S(=O)(=O)c3ccccc32)c(C)c1 | 106% |
| CC(C)COc1ccc(C(=O)Nc2onc3c2CCCC3)cc1 | 103% |
| Cc1ccc2nc(-c3ccc(Cl)c(NC(=O)COc4cccc(C)c4C)c3)oc2c1 | 48% (active) |
| Cc1cc(-c2ccc(S(=O)(=O)NCc3ccccc3Cl)s2)on1 | 128% |

| Compound | survival |
| --- | --- |
| O=C(O)c1ccccc1C(=O)N1CCC(C(=O)c2ccccc2)CC1 | 104% |
| CCOC(=O)c1ccc(NC(=O)c2ncn(-c3ccccc3)n2)cc1 | 99% |
| C=Cc1ccc(Cn2c(C(=O)O)c(CNCc3ccc(F)cc3)c3ccc(C)cc32)cc1 | 86% |
| Cc1ccc2c(c1)C(c1ccccc1)N(C(=O)Cc1ccc(F)cc1)CC(=O)N2 (centres undefined) | 55% |
| COc1ccc(CCNc2nc3c(-c4cccc(C(F)(F)F)c4)nnn3c3ccccc23)cc1OC | 85% |
| COc1ccc(-c2nn(-c3ccc(F)cc3F)c3c2cnc2ccc(F)cc23)cc1 | 79% |
| CCC(C(=O)N1CCN(c2ccc(OC)cc2)CC1)n1nc(C)n2c(cc3occc32)c1=O (centres undefined) | 117% |
| Cc1ccc2c(c1)C(C)(c1ccccc1)CC(C)(C)N2C(=O)c1ccc(F)cc1 (centres undefined) | -4% (active) |
| CCN(CC)CCn1c(=N)n(CCOc2ccccc2Cl)c2ccccc21 | 59% |
| CCOc1ccc(NC(=O)CCS(=O)(=O)c2ccc3nc(C)sc3c2)cc1 | 55% |
| COc1ccc(-c2cc(C(F)(F)F)n3nc(C(=O)Nc4cccc(Cl)c4Cl)cc3n2)cc1OC | 123% |
| COc1ccccc1CNc1ccc(-c2nc(-c3ccncc3)no2)cc1[N+](=O)[O-] | 45% (active) |
| COc1ccc(NC(=O)Cn2c(=O)n(-c3cc(C)cc(C)c3)c(=O)c3oc4ccccc4c32)cc1OC | 68% |
| Cc1ccc(-c2ccc(=O)n(Cc3ccc(F)cc3)n2)cc1 | 50% |
| Cc1cccc(-c2nc(N3CCN(c4ccc(F)cc4)CC3)c3ccccc3n2)c1 | 54% |
| COc1ccc(N(C(=O)Cn2nnc3ccccc32)C(C(=O)NCC2CCCO2)c2sccc2C)cc1 (centres undefined) | 94% |
| COc1ccc(C(=O)Nc2cccc(OCc3cc(=O)n4c5c(sc4n3)CCCC5)c2)cc1OC | 53% |
| CCCCCN1C(C(=O)c2ccccc2)=C(NC(C)=O)c2ccccc2S1(=O)=O | 58% |
| Cc1ccc(CNC(=O)CN(c2ccc(C)cc2)S(=O)(=O)c2c(C)nn(C)c2C)cc1 | 73% |
| O=C(Nc1c(C(=O)N2CCN(c3ccccc3)CC2)oc2ccccc12)c1ccco1 | 37% (active) |

— PubChem BioAssay AID463173 (ICCB-Longwood Screening Facility, Harvard Medical School, 2010)
